# From PubChem
# A selection: hits, their analogues and other compounds. The true share with any hit is near 4.1%.
# FAS TE block: FAS thioesterase domain inhibitors, primary screen, biochemical, fluorescence intensity, uHTS. Fatty acid synthase (Homo sapiens), P49327. recombinant FAS-TE, OMFH fluorogenic substrate, fluorescence endpoint. inhibition, % at 15 µM. actives 0.67% (n = 360,000). AID 602261, 2012;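 active means compounds whose normalised, plate-corrected inhibition of enzyme fluorescence in the single-dose primary screen is 50% or more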;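 further: 0% = DMSO with enzyme and 100% = substrate without enzyme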
# beta cell repl: inducers of MIN6 beta-cell proliferation, primary screen, ATP luminescence, uHTS; MIN6 cells proliferation, ATPlite luminescence, 48 h; cells starved in 0.2% serum; 100% = growth in 10% serum; proliferation, % at 10 µM; actives 0.29% (n = 330,000);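 active means compounds whose signal lies at least 3.5 SD above the mean of all wells on their plate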;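 further: 0% = DMSO-treated cells in low-serum medium and 100% = 10% serum control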
# MPTP inh: mitochondrial permeability transition pore inhibitors, primary screen, biochemical, isolated mouse mitochondria, absorbance | Ca2+ swelling absorbance, 30 min | actives 1.4% (n = 360,000) | inhibition, % at 10 µM;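 active means inhibition of 50% or more, scaled per plate between neutral and stimulator controls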;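 further: 0% = DMSO wells given calcium and 100% = 1 mM EGTA wells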
# p-CIP stab down: p/CIP-EGFP fusion destabilizers, primary screen, fluorescence, F442A cells. Q05BA5. 16 h. decrease of EGFP signal, % at 10 µM. actives 0.01% (n = 290,000). AID 1984, 2009;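 active means EGFP signal decrease of at least 30% at 10 µM or well 3 SD below plate mean, unless failing retest; inactive means the rest, including hits failing retest or dose response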
# NR3A LBD binder: binders of NR3A ligand-binding domain, primary screen, biophysical, differential scanning fluorimetry, uHTS. Tm shift relative to glycine control, % at 25 µM. Glutamate receptor ionotropic, NMDA 3A (GRIN3A) ligand-binding domain. NR3A LBD differential scanning fluorimetry, Tm shift; 0% = protein alone, 100% = glycine-bound protein. actives 2.5% (n = 340,000);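 active means melting temperature shift of at least 10% of the positive control shift, at one fixed dose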
# MPTP counter: fluorescence retest of MPTP screen hits in isolated mitochondria, single concentration. shares compounds with MPTP inh. membrane potential, Rhodamine 123 fluorescence. inhibition, % at 10 µM. actives 78% (n = 5,000). AID 624504, 2012; in the data active means inhibition above about 22%;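 further: 0% = DMSO vehicle and 100% = positive control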
# MPTP abs DR: mitochondrial permeability transition pore inhibitors, dose response, biochemical, absorbance, uHTS hits. shares compounds with MPTP inh. actives 58% (n = 780). IC50, µM. AID 651561, 2012. isolated mitochondria swelling; in the data active means IC50 below about 20 µM
# MPTP cs DR: fluorescent counter-screen in isolated mitochondria, dose response, counter-screen for MPTP inhibitor project, biochemical, fluorescence, uHTS hits; shares compounds with MPTP inh; IC50, µM; AID 651564, 2012; actives 49% (n = 780); isolated mitochondria counterscreen, fluorescence read-out; in the data active means IC50 below about 80 µM
# * marks the source's active call; other numbers are inactive results; i = inactive; / = no result shown.
SMILES,FAS TE block,beta cell repl,MPTP inh,p-CIP stab down,NR3A LBD binder,MPTP counter,others
COc1ccc2nc(NC(=O)/C=C/c3ccc4c(c3)OCO4)sc2c1,/,-4,/,-5,/,/,
CCOC(=O)Nc1cccnc1Sc1ccc(Cl)cc1,-1,-3,2,/,0,/,
CC(=O)Nc1cncc(-c2cccc(C(=O)N(C)C)c2)n1,-5,/,-2,/,/,/,
O=C(NNc1ccccc1[N+](=O)[O-])Nc1cccc(Cl)c1,9,1,84*,-2,-2,85*,
COCCNc1nc(NCC2CCCCC2)c2sc(-c3ccccc3)cc2n1,1,/,70*,/,/,93*,
CCC1Nc2ncnc(N3CCc4ccccc4C3)c2N(Cc2ccc(Cl)cc2)C1=O (stereo not given),17,-6,1,/,-9,/,
COC(=O)c1cc(NC(=O)c2cc(-c3ccc(C(F)(F)F)cc3)oc2C(F)(F)F)ccc1N1CCOCC1,28,-4,88*,4,1,69*,
CCc1nc(SCc2nc3ccccc3[nH]2)c2oc3ccccc3c2n1,9,-5,69*,-13,-4,82*,
Cc1sc2ncnc(N3CCN(S(=O)(=O)c4ccc(F)cc4)CC3)c2c1C,14,-3,56*,-4,1,66*,
Cc1ccc(NC(=O)c2ccccc2NS(=O)(=O)c2ccc(F)cc2)cc1S(=O)(=O)N1CCCCC1,26,-3,95*,-15,28*,84*,
Cc1nn(-c2ccccc2)c2c1C(c1ccc([N+](=O)[O-])cc1)C(C#N)=C(N)O2 (stereo not given),12,3,1,1,-1,/,
N#Cc1cccc(C(c2nnnn2C2CCCC2)N2CCCCCC2)c1 (stereo not given),12,-1,0,0,0,/,
CC(=O)NCCNc1nc2cc(-c3ccc4c(ccn4C)c3)sc2c(=O)n1C,-3,/,0,/,/,/,
O=C(/C(=C\c1ccccc1)c1nc2ccccc2[nH]1)c1ccc(Cl)cc1,2,0,75*,1,9,75*,
CCCCCCCCN1C(=O)[C@H](CC(=O)NCc2ccc(C)o2)C[C@@]2(C(=O)OC)CCCCC=C12,8,/,-3,/,/,/,
CC(C(=O)Nc1cccc(Br)c1)c1ccc([N+](=O)[O-])cc1 (stereo not given),42,-5,58*,-8,-11,78*,
Cc1c(O)ccc(/C(Cc2ccc3ccccc3n2)=N\O)c1O,-138,-2,73*,-7,-9,35*,
O=C(COC(=O)c1ccc(F)c(S(=O)(=O)N2CCOCC2)c1)NCc1ccc(F)cc1,-5,-3,0,/,-1,/,
CCOC(=O)N(C)c1c(CC)nc2c(OCc3ccccc3OC)cccn12,-4,/,0,/,/,/,
Cc1ccc(NC(=O)COC(=O)C2CC3C=CC2C3)cc1S(=O)(=O)N1CCCCC1 (stereo not given),21,0,34,-7,-7,/,
O=C(Nc1nnc(S(=O)(=O)N2CCCCCC2)s1)c1ccc(Br)cc1,-5,-6,60*,-15,-2,29*,
Cc1ccc(-n2nnnc2SCC(=O)c2c(N)n(C3CC3)c(=O)[nH]c2=O)c(C)c1,-3,3,-1,/,1,/,
Cc1ccccc1Oc1ccc2c(c1)[C@@H]1C[C@H](N(C)C(=O)c3ccc(C#N)cc3)[C@H]([C@H](C)O)C(=O)N1CC2,5,/,1,/,-2,/,
O=C(/C=C/c1ccc([N+](=O)[O-])cc1)NCc1cccnc1,0,0,0,-3,0,/,
CC(C)(C)OC(=O)NCCCCCc1cn(CC(=O)NCCCCCCCCCCC(=O)N2CCN(C(=O)OC(C)(C)C)CC2)nn1,-15,-5,94*,/,1,-1,MPTP abs DR=2*;MPTP cs DR=<2.5*
SMILES,FAS TE block,beta cell repl,MPTP inh,p-CIP stab down,NR3A LBD binder,MPTP counter,others
COc1ccc(CNc2cc(C)nc3ncnn23)c(OC)c1,-5,-6,75*,-26,-9,34*,
O=C(COc1ccc2ccc(=O)oc2c1)N1CCN(c2ccccc2)CC1,49,-2,0,4,1,/,
O=c1[nH]c(=S)[nH]c2c1C(c1ccccc1)OC(C1CCCCC1)C2 (stereo not given),2,/,1,/,/,/,
CSc1ccccc1NC(=O)COc1ccc(Cl)cc1C,32,-1,0,-4,2,/,
CCCCNc1c(-c2cc3ccccc3o2)nc2nc(C)cc(C)n12,0,/,0,/,/,/,
Cc1cccc(NC(=O)c2cc3c(s2)-c2c(C)cccc2OC3)n1,0,-1,2,1,-1,/,
CC(=O)Nc1nc(SCc2ccc(Cl)cc2Cl)n[nH]1,-7,0,0,-11,-2,/,
CCOC(=O)c1sc(NC(=O)c2cc(-c3ccccc3C)nc3ccccc23)c(C#N)c1C,31,-4,112*,6,24*,87*,
O=C1Nc2ccccc2-n2nnnc2C1N1CCN(c2ccc(C(F)(F)F)cn2)CC1 (stereo not given),/,/,-1,/,/,/,
Oc1ccc(Cl)cc1CNc1ccc(Br)cn1,21,-5,58*,3,-2,62*,
O=[N+]([O-])c1ccc(O)c(C(C#Cc2ccccc2)N2CCOCC2)c1 (stereo not given),19,-5,68*,-2,-1,87*,
CC(=O)c1c(C)[nH]c(C(=O)Nc2cccc(S(=O)(=O)N(C)c3ccccc3)c2)c1C,5,0,68*,3,-2,79*,
CCCOc1cc(N(CC)CC)ccc1/C=C(/C#N)c1nc2ccc(C)cc2[nH]1,-46,-4,78*,-778,1,57*,
COc1ccc(C2=Nn3c(nnc3-c3cccnc3)SC2)cc1OC,-4,2,0,-13,-4,/,
O=C(Nc1nc(-c2ccc(F)cc2)cs1)C1CCN(C(=O)c2ccc(F)cc2)CC1,15,-7,64*,/,-7,78*,
Cc1ccc(-n2ccc(=O)c(C(=O)Nc3ccc(S(=O)(=O)Nc4nccs4)cc3)n2)cc1,-4,1,-1,-14,-12,/,
Cc1cc(C(=O)NC2CCCc3c2cnn3-c2cccc(C)c2C)n(C)n1 (stereo not given),-4,-7,90*,-12,1,108*,
CCOc1ccc(C(=O)NCc2cccnc2)cc1[N+](=O)[O-],-4,-2,-1,10,2,/,
Cc1ccc(-c2noc(C3CCN(S(=O)(=O)c4ccc5c(c4)OCCO5)CC3)n2)o1,29,-6,52*,-26,1,64*,
Cc1ccc([N+](=O)[O-])cc1S(=O)(=O)Nc1cccc(S(=O)(=O)Nc2ccccc2C(=O)O)c1,-3,-3,-2,/,6,/,
